SARS PLP yeast: qHTS of Yeast-based Assay for SARS-CoV PLP. S. cerevisiae expressing SARS-CoV PLpro, growth rescue. Potency, µM (top dose mostly 32.9 µM), for inactives: at the top dose activity, positive = growth rescue, most hits filed as activators. 330,000 compounds, 0.19% hits; also: 0% is about no effect; nearly all actives have a fitted effect of over 55% in size
NS1 function inh: qHTS Assay for Inhibitors of Influenza NS1 Protein Function. AID 2326, 2010. 270,000 compounds, 0.4% hits. Potency, µM (highest dose often 46.1 µM), without a hit: top-dose activity, positive = more growth; also: actives are rising curves; nearly all actives have a fitted effect of over 50% in size
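Growth recovery, yeast-based: influenza A NS1 expressed in S. cerevisiae causes slow growth, and suppressors are detected by OD600. The parent strain without NS1 is used as positive control.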
Pf growth 96h: Primary qHTS for delayed death inhibitors of the malarial parasite plastid, 96 hour incubation. P. falciparum luciferase reporter growth, 96 h. AID 504834, 2011. 320,000 compounds, 6.9% hits. Potency, µM (titrated, usually from 28.7 µM), without a hit: at the top dose activity change, negative = inhibition, hits mostly inhibitors; active = well fitted inhibition curve with a large enough effect; inconclusive = small, poorly fitted or top-dose-only effect, or another doubt; inactive = no such curve, though single readings can be large or run the other way; also: % is scaled to controls: 0 for no effect and ±100 for the full control effect
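P. falciparum expressing integrated firefly luciferase, in erythrocytes at 2% hematocrit, 0.05% parasitemia, incubated with compounds 96 h at 37 C, 5% CO2. Growth inhibition read as loss of luminescence; two-generation exposure targets delayed-death apicoplast inhibitors.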
Pf growth 48h: Primary qHTS for delayed death inhibitors of the malarial parasite plastid, 48 hour incubation; P. falciparum luciferase growth in erythrocytes, 48 h; Potency, µM (doses to about 28.7 µM), for inactives: at the top dose activity change, negative = inhibition, actives largely listed as inhibitors; 310,000 compounds, 5.9% hits; active = well fitted inhibition curve with a large enough effect; inconclusive = small, poorly fitted or top-dose-only effect, or another doubt; inactive = no such curve, though single readings can be large or run the other way; also: % is scaled to controls: 0 for no effect and ±100 for the full control effect
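Read-out is firefly luciferase luminescence from an integrated reporter in P. falciparum, so falling signal marks reduced parasite growth. Infected erythrocytes were at 2% hematocrit and 0.1% parasitemia (final) in Albumax-supplemented RPMI 1640.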
RE007 growth inh: qHTS Assay for Inhibitors of the HIV-1 protein Vpr; S. pombe RE007 Vpr strain, BacTiter-Glo ATP luminescence, 24 h; Potency, µM (doses to about 92.2 µM), for the others: at the top dose activity change, negative = less growth, actives largely listed as inhibitors; 360,000 compounds, 0.21% hits; active = well fitted falling curve with a large enough effect; inconclusive = small, poorly fitted or top-dose-only effect; inactive = no such curve, though single readings can be large or run the other way; also: % is scaled to controls: 0 for no effect and ±100 for the full control effect; nearly all actives have a fitted effect of over 50% in size
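Fission yeast strain RE007, carrying one chromosomally integrated HIV-1 vpr copy, was seeded at OD 0.01 in PMG+AL medium with 23 nL pinned compound. After 24 h at 30 °C and 99% humidity, viability was read by BacTiter-Glo luminescence.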
Numbers without * were called inactive. Sampled rows, rich in hits. Any-hit rate of the full collection: about 9.5%. Unless noted, calls follow the shape of the full dose curve. Potency is read from the fitted curve at half-maximal effect.

How did Cc1ccc(-c2c[n+](CC(=O)OCc3ccccc3)c3n2CCC3)cc1 do in these assays?
SARS PLP yeast: -1%; NS1 function inh: -5%; Pf growth 96h: 16%; Pf growth 48h: 20%; RE007 growth inh: -8%

How did N=c1c(C(=O)NCC2CCCO2)cc2c(=O)n3ccccc3nc2n1Cc1ccc(Cl)cc1 (configuration not stated) do in these assays?
SARS PLP yeast: 2%; NS1 function inh: 1%; Pf growth 96h: inconclusive; Pf growth 48h: 10µM*; RE007 growth inh: -5%

How did COCCc1ccc(OC[C@H](O)CNC(C)C)cc1 do in these assays?
Pf growth 96h: -17%; Pf growth 48h: 4%

Results for C=CCOC(=O)C1=C(C)NC(C)=C(C(=O)OCC=C)C1c1cn(-c2ccccc2)nc1-c1ccco1 ?
SARS PLP yeast: -20%; NS1 function inh: 11%; Pf growth 96h: 3.7µM*; Pf growth 48h: inconclusive; RE007 growth inh: 10%

Results for CC(C)(C)c1ccc2c(c1)OC(C(=O)N/N=C\c1ccncc1)CO2 (configuration not stated) ?
SARS PLP yeast: -1%; NS1 function inh: 4%; Pf growth 96h: 22%; Pf growth 48h: -24%; RE007 growth inh: -8%

Results for CC1CCN(S(=O)(=O)c2ccc3c(c2)c(=O)c(C(=O)NCc2ccco2)cn3C)CC1 ?
SARS PLP yeast: 10%; NS1 function inh: 18%; Pf growth 96h: 15µM*; Pf growth 48h: inconclusive; RE007 growth inh: -19%

Results for COc1cc(C(=O)Nc2ccc(NC(=O)c3ccccc3Cl)nc2)cc(OC)c1OC ?
SARS PLP yeast: 0%; NS1 function inh: -2%; Pf growth 96h: 147%; Pf growth 48h: 9.3µM*; RE007 growth inh: -6%

What do the screens show for `COc1cc(O)c(C(=O)CC(=O)c2ccncc2)c(OC)c1`?
RE007 growth inh: 11%

What do the screens show for `Cc1ccccc1C(=O)c1cccn1CC(=O)N1CCCCC1`?
SARS PLP yeast: 4%; NS1 function inh: 3%; Pf growth 96h: -34%; Pf growth 48h: 5%; RE007 growth inh: 8%

What do the screens show for `CCOC(=O)C(C)(C)[C@H](O)C(C)C`?
NS1 function inh: -5%

How did Cc1cccc(CN2CCC(Oc3ccc(C(=O)N4CCCC4)cc3)CC2)n1 do in these assays?
SARS PLP yeast: -4%; NS1 function inh: 1%; Pf growth 96h: 2.3µM*; Pf growth 48h: inconclusive; RE007 growth inh: 7%

Results for CCN(CC)S(=O)(=O)c1ccc2[nH]cc(C(=O)NCCN3CCCCCC3)c(=O)c2c1 ?
SARS PLP yeast: -2%; NS1 function inh: 15%; Pf growth 96h: 209%; Pf growth 48h: 1.9µM*; RE007 growth inh: -7%

How did Cc1cccc(-n2c(O)c(C=NC3CCS(=O)(=O)C3)c3ccccc3c2=O)c1C (configuration not stated) do in these assays?
SARS PLP yeast: 0%; NS1 function inh: -1%; Pf growth 96h: -8%; Pf growth 48h: -9%; RE007 growth inh: -10%

Results for O=C(Nc1ncccc1O)c1ccc(NS(=O)(=O)c2ccc3[nH]c(=O)[nH]c3c2)cc1 ?
SARS PLP yeast: -2%; Pf growth 96h: 0.1µM*; Pf growth 48h: 0.13µM*; RE007 growth inh: -14%

How did Cc1cc(NC(=O)CCC(=O)N(c2ccccc2)C(C(=O)NC2CCCCC2)c2cccs2)no1 (configuration not stated) do in these assays?
SARS PLP yeast: -13%; NS1 function inh: 3%; Pf growth 96h: 8.3µM*; Pf growth 48h: inconclusive; RE007 growth inh: 9%

Results for CCSc1nnc(-c2cccnc2)n1-c1ccc(Cl)c(C)c1 ?
SARS PLP yeast: 10%; NS1 function inh: 4%; Pf growth 96h: 12µM*; RE007 growth inh: 8%

Results for COCC(C)NC(=O)CCSc1nc(-c2ccc(OC)cc2)cc(C(F)(F)F)n1 (configuration not stated) ?
SARS PLP yeast: -43%; NS1 function inh: -20%; Pf growth 96h: 9.3µM*; Pf growth 48h: 5.2µM*; RE007 growth inh: -9%

How did CCC1Cc2c(nc(N)c3c(N)nc(N4CCOCC4)c(C#N)c23)O1 (configuration not stated) do in these assays?
SARS PLP yeast: 2%; Pf growth 96h: inconclusive; Pf growth 48h: -27%; RE007 growth inh: -13%

How did Cc1cccc(N2C(=O)CC(N3CCOCC3)C2=O)c1 (configuration not stated) do in these assays?
SARS PLP yeast: -6%; NS1 function inh: -3%; Pf growth 96h: -22%; Pf growth 48h: 4%; RE007 growth inh: -28%

Results for COc1cccc(NC(=O)CN2CCN(S(=O)(=O)c3ccc(C(C)C)cc3)CC2)c1 ?
SARS PLP yeast: -5%; NS1 function inh: -42%; Pf growth 96h: 12µM*; Pf growth 48h: inconclusive; RE007 growth inh: 27%

Results for CC(Oc1cccc(Cl)c1)C(=O)Nc1nc(-c2ccccn2)cs1 (configuration not stated) ?
SARS PLP yeast: -4%; Pf growth 96h: 2.6µM*; Pf growth 48h: 2.6µM*; RE007 growth inh: 45µM*

How did FC(F)Oc1ccc(-c2csc(NNC3=NCCCCC3)n2)cc1 do in these assays?
SARS PLP yeast: -4%; Pf growth 96h: inconclusive; Pf growth 48h: inconclusive; RE007 growth inh: -8%

Results for c1cc2c(c(NCc3ccncc3)c1)CCCC2 ?
SARS PLP yeast: -8%; NS1 function inh: -13%; Pf growth 48h: 10µM*

Results for COc1ccc(-c2nc(C(=O)NCCCN3CCOCC3)cc3c2[nH]c2ccccc23)cc1OC ?
SARS PLP yeast: 1%; NS1 function inh: -4%; Pf growth 96h: 5.2µM*; Pf growth 48h: inconclusive; RE007 growth inh: -3%

How did CC(C(=O)NCc1ccccc1)N1CCN(c2ccc(F)cc2)CC1 (configuration not stated) do in these assays?
SARS PLP yeast: -2%; NS1 function inh: 5%; Pf growth 96h: 11%; Pf growth 48h: 1%; RE007 growth inh: -1%

What do the screens show for `CCc1nc2ccc(C(=O)NCCN3CCOCC3)cn2c1N(C=O)Cc1ccc(OC)cc1`?
RE007 growth inh: 3%

What do the screens show for `O=C(Nc1ccccc1O)c1ccc2c(c1)C(=O)N(N1C(=O)c3ccccc3C1=O)C2=O`?
SARS PLP yeast: -2%; NS1 function inh: 3%; Pf growth 96h: 9.3µM*; Pf growth 48h: 7%; RE007 growth inh: -12%

Results for COC(=O)c1ccc([C@@H]2C[C@H]3CN(Cc4cccnc4)C(=O)[C@]34CCCN24)cc1 ?
SARS PLP yeast: 0%; NS1 function inh: 3%; Pf growth 96h: 10µM*; Pf growth 48h: inconclusive; RE007 growth inh: -18%

What do the screens show for `CCCN(C(=O)c1cn(-c2ccccc2)nc1-c1ccc(OC)cc1)C1CCS(=O)(=O)C1` (configuration not stated)?
SARS PLP yeast: 0%; Pf growth 96h: inconclusive; Pf growth 48h: inconclusive; RE007 growth inh: -3%
